Assay in all cases: NCI-60 one-dose screen, 48 h (100 = growth as untreated, 0 = no growth, -100 = all killed)
Conditions in all cases: 10 µM unless noted

Experiment [1] deals with NCI-H23 lung.
The test system of experiment [2] is NCI-H226 lung.
Experiment [3] has as its system NCI-H322M lung.
The test system of experiment [4] is HOP-62 NSCLC.
The test system of experiment [5] is NCI-H460 lung.
Experiment [6] relates to NCI-H522 lung.
In experiment [7] the test system is A549/ATCC NSCLC.
Experiment [8] deals with 786-0 renal.
The subject of experiment [9] is COLO 205 colon.
In experiment [10] the test system is DU-145 prostate.
For experiment [11], the system named is K-562 leukemia.
Experiment [12] has as its system MALME-3M melanoma.
Experiment [13] relates to MDA-MB-231 breast.
The subject of experiment [14] is RXF 393 renal.
Experiment [15] deals with SF-268 CNS.
Experiment [16] relates to SF-295 CNS.
In experiment [17] the test system is SF-539 CNS.
Experiment [18] deals with UACC-257 melanoma.
Experiment [19] has as its system M14 melanoma.

Consider eight compounds from PubChem BioAssay (NCI).

About 83,000 compounds went through this panel and 20% of them were active in at least one assay; those are over-represented in the sample as a whole.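 Compound tested at a single concentration for 48 hours in 96-well plates; a percent growth value below 10 was scored as active.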 Values without a mark were called inactive. Active and inactive are the calls of the source.

In the case of `Oc1c(C(Nc2cccc3ccccc23)c2ccccc2)ccc2cccnc12` (configuration not stated), the growth was 41.8% in experiment [1]; 50.6% in experiment [2]; 37.2% in [3]; 52.2% in experiment [4]; 5.7% (active) in experiment [5]; 16.1% in experiment [6]. Besides, the growth in experiment [7] was 33.6%; in [8], -13.6% (active); in experiment [9], 38%; in experiment [10], 35%; in experiment [11] it was 11.6%; in experiment [12], 31.7%. The growth was 17.8% in experiment [13]; 69.4% in [14]; 23.4% in experiment [15]; 7.99% (active) in experiment [16]; 43.3% in [17]; 22.5% in experiment [18]. In [19], the growth is 0.701% (active).

For the compound `O=[N+]([O-])c1ccc(N/N=C\c2ccc(O)cc2O)nc1`, the growth in [1] is 44.9%; in experiment [2], 85%; in [3], 39.7%; in experiment [4], 33.7%; in [5], 19.6%; in [6] it was 10.9%. For the same compound, the growth is 25.6% in [7]; 18.4% in experiment [8]; 65.9% in experiment [9]; 50.7% in [10]; 22.4% in experiment [11]; 57.8% in [12]. Further, the growth in [13] is 52.9%; in [14] it was 36.3%; in [15], 37.3%; in experiment [16], 28.5%; in experiment [17], 37.5%; in experiment [18], 41.3%. Also, the growth in experiment [19] is 8.7% (active).

Take `O=C1C(Cl)=C(Nc2cccc3ccccc23)C(=O)c2ccccc21`: the growth in experiment [1] was 73.6%; in experiment [2] it was 87.8%; in experiment [3], 83.1%; in [4], 84.9%; in [5], 90.7%; in experiment [6] it was 44.7%. Besides, the growth is 87.9% in [7]; 90% in [8]; 88.9% in experiment [9]; 111% in experiment [10]; 26.6% in experiment [11]; 53.4% in experiment [12]. The growth was 57.5% in [13]; 120% in experiment [14]; 85.5% in experiment [15]; 95.1% in experiment [16]; 107% in experiment [17]; 74.7% in [18]. Also, in experiment [19], the growth is 87.8%.

With `CCCCOc1nc2ccc(C)cc2cc1/C=C/C(=O)/C=C(O)/C=C/c1cc2cc(C)ccc2nc1OCCCC`, the growth in experiment [1] is 92%; in experiment [2] it was 102%; in experiment [3], 92%; in experiment [4], 87.3%; in [5] it was 106%; in [6], 85%. In addition, the growth was 91.7% in experiment [7]; 96.5% in experiment [8]; 114% in experiment [9]; 112% in experiment [10]; 99.2% in [11]; 118% in [12]. The growth was 103% in [13]; 108% in experiment [14]; 103% in experiment [15]; 101% in experiment [16]; 103% in experiment [17]; 89.4% in experiment [18]. Also, the growth in experiment [19] is 98.4%.

For `COc1ccc2nc(C)cc(Sc3nc4ccccc4s3)c2c1`, the growth in [1] was 29.4%; in experiment [2], 39.5%; in experiment [3], 60%; in [4], 57.5%; in experiment [5], 34.6%; in experiment [6] it was -20.9% (active). In addition, the growth in [7] is 35.7%; in [8], 73.8%; in [9], 33.7%; in experiment [10], 37.3%; in [11], 4.93% (active); in experiment [12], 25.7%. Moreover, the growth is 27.9% in experiment [13]; -16.5% (active) in experiment [14]; 42.7% in experiment [15]; 82.5% in experiment [16]; 55.4% in experiment [17]; 49% in experiment [18]. For the same compound, the growth in experiment [19] is 65.5%.

On to `O=C(Nc1cccc(Cl)c1)Nc1ccccc1Cl`, for which the growth is 73.1% in experiment [1]; 108% in experiment [2]; 99.8% in [3]; 101% in [4]; 86% in experiment [5]; 42.6% in experiment [6]. The growth in experiment [7] is 80.8%; in experiment [8] it was 82.1%; in experiment [9] it was 121%; in experiment [10], 95.8%; in experiment [11], 61.3%; in experiment [12], 92%. The growth in experiment [13] was 73.8%; in experiment [14], 117%; in [15], 91%; in [16] it was 80.7%; in [17], 104%; in experiment [18], 86.8%. For the same compound, in experiment [19], the growth was 106%.

Consider `CCN1C(=O)N(CC)C2C1NN=c1s/c(=C\c3ccco3)c(=O)n12` (configuration not stated), for which the growth was 37.3% in experiment [1]; 60% in [2]; 42.5% in [3]; 28.2% in [4]; 12.9% in experiment [5]; -9.98% (active) in experiment [6]. Moreover, the growth in [7] was 25%; in experiment [8], 25%; in experiment [9], -19.8% (active); in experiment [10] it was 3.04% (active); in [11], 11.5%; in experiment [12] it was 55.8%. Moreover, the growth is 43% in experiment [13]; -2.28% (active) in experiment [14]; 44% in experiment [15]; 8.2% (active) in experiment [16]; -1.22% (active) in [17]; 63% in experiment [18]. In addition, the growth in experiment [19] is 5.24% (active).

As for `COc1cc(C2CC(c3ccc(C)cc3)=NN2C=O)ccc1Oc1nc2c(c(=O)n(C)c(=O)n2C)n1C` (configuration not stated), the growth in experiment [1] was 85.3%; in [2] it was 84%; in [3] it was 60.8%; in experiment [4], 115%; in experiment [5] it was 98.6%; in experiment [6] it was 98.3%. Besides, the growth in experiment [7] was 52%; in [8], 110%; in experiment [9] it was 110%; in experiment [10] it was 64.5%; in [11], 88.3%; in experiment [12], 87.8%. The growth in experiment [13] is 84.8%; in [14] it was 98.6%; in [15], 58.1%; in experiment [16] it was 69.8%; in [17] it was 116%; in experiment [18] it was -31.3% (active). In addition, the growth in experiment [19] is 77.5%.
